# Values joined by “and” are separate entries in the source; they are usually repeats but may differ in a detail not shown here. Equal values may be shown once. The panel holds about 83,000 compounds, 20% with a hit somewhere; the sample as a whole holds those more often.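 A percent growth of 40 corresponds to 60% growth inhibition; 0 means no net growth; -100 means all cells died. Active threshold: below 10.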 Active and inactive are the calls of the source.
# Test system: HCT-15 colon
# Experiment: NCI-60 one-dose screen, 48 h (100 = growth as untreated, 0 = no growth, -100 = all killed)
# Settings: 10 µM unless noted
row,Structure (SMILES),growth
1,COc1cc2c(c(OC)c1OC)-c1ccc(OC)c(=O)cc1[C@@H](NC(C)=O)CC2,12.2% (inactive) and 8.71% (active) and 3.71% (active)
2,CCN(CC)CCCC(CNc1ccnc2cc(Cl)ccc12)c1ccc(Cl)cc1 (centres undefined),-29.5% (active) and 5.81% (active)
3,N#CCCOc1ccccc1,97.5% (inactive)
4,COc1ccc(/C(C#N)=C/c2ccccn2)cc1,96.2% (inactive) and 109% (inactive)
5,CCN(CC)C(=S)SSC(=S)N(CC)CC,81.4% (inactive) and 109% (inactive)
6,Nc1ccc(N=Nc2ccc(S(=O)(=O)O)cc2)cc1S(=O)(=O)O,102% (inactive) and 96.7% (inactive)
7,CCN(CC)CCOc1ccc2c(c1)C(=O)c1cc(OCCN(CC)CC)ccc1-2,78.2% (inactive) and 39% (inactive)
8,O=C1OC2(c3ccccc31)c1ccc(O)c(O)c1Oc1c2ccc(O)c1O,94.5% (inactive) and 123% (inactive)
9,O=S(=O)(Nc1ccccc1)C1CCCCC1,109% (inactive) and 102% (inactive)
10,CCNC(=O)Nc1ccc(-c2nc3c(c(N4CCOC[C@@H]4C)n2)CCN(C2COC2)C3)cc1,60.3% (inactive) and 15.9% (inactive)
11,CC(C)Cc1ccc(C(C)C(=O)NCc2ccc(Cn3c(=O)sn(CCCCl)c3=O)cc2)cc1 (centres undefined),103% (inactive) and -35.9% (active)
12,OCc1ccccn1,109% (inactive)
13,Nc1ncnc2c1ncn2C1CC(O)C(CO)O1 (centres undefined),107% (inactive) and 111% (inactive)
14,CCCCCCCCCCCCCCCc1cc(O)ccc1N,89.4% (inactive) and 75.6% (inactive)
15,Cc1ccc2nc3c(nc2c1)-c1cccc2cccc-3c12,75.1% (inactive)
16,O=[N+]([O-])c1ccc(/C=N\NC(=S)Nc2ccc(F)cc2)cc1,106% (inactive) and 96.6% (inactive)
17,CCN(CC)C(=O)c1cccnc1,106% (inactive)

row,Structure (SMILES),growth
1,CN1CCN(CCC=C2c3ccccc3Sc3ccc(S(=O)(=O)N(C)C)cc32)CC1,46.4% (inactive) and 59.2% (inactive)
2,Oc1nc(NCCc2ccccc2)sc1/C=C1\C=Nc2ncccc21,33.5% (inactive) and 36.5% (inactive)
3,COc1cc2nc(N3CCN(C(=O)C4COc5ccccc5O4)CC3)nc(N)c2cc1OC (centres undefined),108% (inactive) and 97.5% (inactive) and 105% (inactive)
4,c1ccc2cc(C[n+]3ccn(Cc4ccc5ccccc5n4)c3)ccc2c1,96.3% (inactive) and 101% (inactive)
5,COc1ccc(Cn2c(NCCN=C(N)N)nc(=O)n(Cc3ccc(F)cc3)c2=O)cc1,103% (inactive) and 106% (inactive)
6,O=C(N/N=C/c1cccc2ccccc12)C1CC1,107% (inactive) and 113% (inactive)
7,CC(C)CNC(=O)c1ccccc1C(=O)NC1(C(=O)NCC(C)C)CCCC1,103% (inactive) and 106% (inactive)
8,Cn1c(=O)n(-c2ccc(C(C)(C)C#N)cc2)c2c3cc(-c4cnc5ccccc5c4)ccc3ncc21,9.69% (active) and 14.5% (inactive)
9,CN(C)c1ccc(C(Cc2ccc3ccccc3n2)Cc2ccc3ccccc3n2)cc1,51.1% (inactive) and 78.8% (inactive)
10,Cc1ccc(S(=O)(=O)Nc2ccc3cc([N+](=O)[O-])ccc3c2[N+](=O)[O-])cc1,71% (inactive) and 94.2% (inactive)
11,NS(=O)(=O)c1cc2c(cc1Cl)NC(C(Cl)Cl)NS2(=O)=O (centres undefined),95.3% (inactive) and 101% (inactive)
12,Nc1ccccc1Nc1ccccc1,86.8% (inactive) and 83.1% (inactive)
13,c1ccc2c(CC3=NCCN3)cccc2c1,104% (inactive) and 106% (inactive)
14,Clc1ccc(NC(Nc2ccc(Cl)cc2)C(Cl)(Cl)Cl)cc1,65.6% (inactive) and 88.7% (inactive)
15,CCOc1ccc2c(S(=O)(=O)O)cccc2c1[N+](=O)[O-],103% (inactive) and 108% (inactive)
16,CCN(CC)CCCC(C)N(Cc1ccccc1)CC(O)c1ccc(Cl)cc1 (centres undefined),101% (inactive) and 97.9% (inactive)
17,Cn1cnc([N+](=O)[O-])c1Sc1ncnc2nc[nH]c12,83.6% (inactive) and 95.5% (inactive)

# Reference: PubChem BioAssay (NCI)
